{"source": "PubChem BioAssay (NCI)", "note": "The panel holds about 83,000 compounds, 20% with a hit somewhere; the sample as a whole holds those more often.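 96-well plates, one dose, 48 hours. Percent growth reported; active if below 10.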 Activity calls are given as the source filed them."}
{"tested_on": "MDA-MB-468 breast", "assay": "NCI-60 one-dose screen, 48 h (100 = growth as untreated, 0 = no growth, -100 = all killed)", "settings": "10 µM unless noted"}
{"smiles": "Cc1ccc2c(n1)C(=O)C(Cl)=C(Nc1cc(C(F)(F)F)cc(C(F)(F)F)c1)C2=O", "growth": "32.5% (inactive)"}
{"smiles": "O=c1c2cccc(Cl)c2sc2c(NCCCNCCO)nc3ccccc3c12", "growth": "-19.5% (active)"}
{"smiles": "CS(=O)(=O)C1=CN(CCO)C(=O)N2CCCN=C12", "growth": "93.3% (inactive)"}
{"smiles": "CCOc1ccccc1/C=N\\N=C(N/N=C/c1ccccc1OCC)N/N=C/c1ccccc1OCC", "growth": "-30.4% (active)"}
{"smiles": "O=C(Nc1cccc(-c2cccc(F)c2)c1)C1CCN(Cc2cccc3cccnc23)CC1", "growth": "22.6% (inactive)"}
{"smiles": "Cc1cc2nc(C(Cl)Cl)nc(-c3ccco3)n2n1", "growth": "-34% (active)"}
{"smiles": "O=C(CN1CCN(c2cc3c(cc2F)c(=O)c(C(=O)O)cn3C2CC2)CC1)N/N=C/c1ccncc1", "growth": "99.6% (inactive)"}
{"smiles": "O=C1/C(=C/c2ccc(Cl)cc2)COc2ccc(O)c(O)c21", "growth": "-15.3% (active)"}
{"smiles": "COc1cc(NS(=O)(=O)c2ccc(N)cc2)ncn1", "growth": "105% (inactive)"}
{"smiles": "COc1ccc(Nc2nn3c(C)cc(C)nc3c2C(=O)Nc2ccc(C)cc2)c(OC)c1", "growth": "91.6% (inactive)"}
{"smiles": "c1ccc(-c2nn[nH]n2)c(-c2ccc(CN3CCN(c4nsc5ccccc45)CC3)cc2)c1", "growth": "75.8% (inactive)"}
{"smiles": "C=C1C(=O)O[C@H]2[C@H]1CC/C(COC(=O)NCc1c[nH]c3ccc(OC)cc13)=C\\CC[C@@]1(C)O[C@@H]21", "growth": "-27.8% (active)"}
{"smiles": "COc1ccc(/C=c2\\nc3n(-c4ccccc4)c4nc5c6c(sc5c(=N)n4n-3c2=O)CCCC6)cc1", "growth": "90.1% (inactive)"}
{"smiles": "CC(C)c1nc2ccccc2n1CC(=O)N/N=C/c1cccc(O)c1", "growth": "98.4% (inactive)"}
